The nature of assay [1]: binders of probe aFSTL3 on microarray, primary screen, stem cell growth factor project, biochemical, small-molecule microarray, fluorescence 635/667 (AID 1064).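 Note: measures binding of the biotinylated anti-FSTL3 antibody to printed compounds.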 The conditions noted are these: higher = more signal.
Assay [2] is described as follows: binders from COS7 lysate, DM2A8 probe, primary screen, torsin A project, cell lysate, small-molecule microarray, fluorescence 635/667 (AID 1065). The conditions noted are these: higher = more signal, COS7 lysate expressing mutant human TOR1A.
The nature of assay [3]: binders of probe aFGF2 on microarray, primary screen, stem cell growth factor project, biochemical, small-molecule microarray, fluorescence 635/667 (AID 1067).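 Note: measures binding of biotinylated aFGF2 protein to printed compounds on slides; z-score merges feature fluorescence and signal-to-noise across triplicate slides.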 The settings on record: higher = more signal.
Assay [4] in a line: binders of probe aFGF10 on microarray, primary screen, stem cell growth factor project, biochemical, small-molecule microarray, fluorescence 635/667 (AID 1071).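 Note: score merges 667 nm spot intensity and signal to noise from triplicate slides.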 The settings on record: higher = more signal.
Assay [5] has as its target Neurogenic locus notch homolog protein 2 (Homo sapiens) (UniProt Q04721). The experiment in a line: Notch2 binders on small-molecule microarrays, primary screen, biochemical, small-molecule microarray, 635 nm fluorescence, stem cell growth factors (AID 1073). The conditions noted are these: Notch2 binding, higher = more signal.
The target in assay [6] is Pro-neuregulin-1, membrane-bound isoform (Homo sapiens) (UniProt Q02297). Nature of the assay: NRG1 binders on small-molecule microarrays, primary screen, psychiatric disease protein project, biochemical, small-molecule microarray, fluorescence 635/667 (AID 1075).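 Note: score combines 667 nm spot fluorescence with signal to noise.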 The settings on record: NRG1 binding, 635 nm fluorescence, higher = more signal.
The subject of assay [7] is Neuregulin-1 EGF-like domain. Nature of the assay: binders of neuregulin-1 EGF-like domain, primary screen, biochemical, small-molecule microarray, 635 nm fluorescence (AID 1081).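 Note: binding of the protein to compounds printed on small-molecule microarray slides.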 The conditions noted are these: small-molecule microarray binding, higher = more signal.
The nature of assay [8]: FRG1 promoter luciferase signal modulators, primary screen, FRG1 inhibition for FSHD, cell-based, C2C12 myotubes, firefly/Renilla luciferase, luminescence (AID 1084). The conditions noted are these: higher = more signal, called active from +8 up or from −8 down.
The nature of assay [9]: binders of probe aFST on microarray, primary screen, stem cell growth factor project, biochemical, small-molecule microarray, fluorescence 635/667 (AID 1086).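 Note: score merges 667 nm fluorescence with signal-to-noise of each printed compound spot.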 The settings on record: higher = more signal.
Assay [10] is described as follows: binders of probe aHhip on microarray, primary screen, stem cell growth factor project, biochemical, small-molecule microarray, fluorescence 635/667 (AID 1087).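 Note: score merges spot fluorescence at 667nm with spot signal to noise ratio.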 The conditions noted are these: higher = more signal.

Activity calls are given as the source filed them.

Sequence of Pro-neuregulin-1, membrane-bound isoform (Homo sapiens) (Q02297 whole entry, looked up, the tested form may be a part, canonical isoform): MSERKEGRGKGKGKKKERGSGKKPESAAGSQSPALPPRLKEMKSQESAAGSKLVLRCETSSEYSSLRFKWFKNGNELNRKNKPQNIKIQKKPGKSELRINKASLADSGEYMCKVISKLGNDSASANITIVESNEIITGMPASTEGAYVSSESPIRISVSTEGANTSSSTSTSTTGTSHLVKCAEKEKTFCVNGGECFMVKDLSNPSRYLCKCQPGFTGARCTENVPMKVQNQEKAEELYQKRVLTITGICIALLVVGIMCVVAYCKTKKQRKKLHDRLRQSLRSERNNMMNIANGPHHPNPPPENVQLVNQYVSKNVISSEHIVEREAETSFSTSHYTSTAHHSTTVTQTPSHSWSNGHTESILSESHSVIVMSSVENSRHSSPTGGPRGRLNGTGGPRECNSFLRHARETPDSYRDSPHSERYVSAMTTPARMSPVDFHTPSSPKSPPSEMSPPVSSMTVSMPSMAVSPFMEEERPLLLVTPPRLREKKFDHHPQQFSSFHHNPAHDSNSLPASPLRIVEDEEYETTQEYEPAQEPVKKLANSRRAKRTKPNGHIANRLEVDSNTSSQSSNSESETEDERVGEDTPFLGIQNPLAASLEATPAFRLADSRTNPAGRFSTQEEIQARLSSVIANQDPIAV
Sequence of Neurogenic locus notch homolog protein 2 (Homo sapiens) (Q04721 whole entry, looked up, canonical isoform): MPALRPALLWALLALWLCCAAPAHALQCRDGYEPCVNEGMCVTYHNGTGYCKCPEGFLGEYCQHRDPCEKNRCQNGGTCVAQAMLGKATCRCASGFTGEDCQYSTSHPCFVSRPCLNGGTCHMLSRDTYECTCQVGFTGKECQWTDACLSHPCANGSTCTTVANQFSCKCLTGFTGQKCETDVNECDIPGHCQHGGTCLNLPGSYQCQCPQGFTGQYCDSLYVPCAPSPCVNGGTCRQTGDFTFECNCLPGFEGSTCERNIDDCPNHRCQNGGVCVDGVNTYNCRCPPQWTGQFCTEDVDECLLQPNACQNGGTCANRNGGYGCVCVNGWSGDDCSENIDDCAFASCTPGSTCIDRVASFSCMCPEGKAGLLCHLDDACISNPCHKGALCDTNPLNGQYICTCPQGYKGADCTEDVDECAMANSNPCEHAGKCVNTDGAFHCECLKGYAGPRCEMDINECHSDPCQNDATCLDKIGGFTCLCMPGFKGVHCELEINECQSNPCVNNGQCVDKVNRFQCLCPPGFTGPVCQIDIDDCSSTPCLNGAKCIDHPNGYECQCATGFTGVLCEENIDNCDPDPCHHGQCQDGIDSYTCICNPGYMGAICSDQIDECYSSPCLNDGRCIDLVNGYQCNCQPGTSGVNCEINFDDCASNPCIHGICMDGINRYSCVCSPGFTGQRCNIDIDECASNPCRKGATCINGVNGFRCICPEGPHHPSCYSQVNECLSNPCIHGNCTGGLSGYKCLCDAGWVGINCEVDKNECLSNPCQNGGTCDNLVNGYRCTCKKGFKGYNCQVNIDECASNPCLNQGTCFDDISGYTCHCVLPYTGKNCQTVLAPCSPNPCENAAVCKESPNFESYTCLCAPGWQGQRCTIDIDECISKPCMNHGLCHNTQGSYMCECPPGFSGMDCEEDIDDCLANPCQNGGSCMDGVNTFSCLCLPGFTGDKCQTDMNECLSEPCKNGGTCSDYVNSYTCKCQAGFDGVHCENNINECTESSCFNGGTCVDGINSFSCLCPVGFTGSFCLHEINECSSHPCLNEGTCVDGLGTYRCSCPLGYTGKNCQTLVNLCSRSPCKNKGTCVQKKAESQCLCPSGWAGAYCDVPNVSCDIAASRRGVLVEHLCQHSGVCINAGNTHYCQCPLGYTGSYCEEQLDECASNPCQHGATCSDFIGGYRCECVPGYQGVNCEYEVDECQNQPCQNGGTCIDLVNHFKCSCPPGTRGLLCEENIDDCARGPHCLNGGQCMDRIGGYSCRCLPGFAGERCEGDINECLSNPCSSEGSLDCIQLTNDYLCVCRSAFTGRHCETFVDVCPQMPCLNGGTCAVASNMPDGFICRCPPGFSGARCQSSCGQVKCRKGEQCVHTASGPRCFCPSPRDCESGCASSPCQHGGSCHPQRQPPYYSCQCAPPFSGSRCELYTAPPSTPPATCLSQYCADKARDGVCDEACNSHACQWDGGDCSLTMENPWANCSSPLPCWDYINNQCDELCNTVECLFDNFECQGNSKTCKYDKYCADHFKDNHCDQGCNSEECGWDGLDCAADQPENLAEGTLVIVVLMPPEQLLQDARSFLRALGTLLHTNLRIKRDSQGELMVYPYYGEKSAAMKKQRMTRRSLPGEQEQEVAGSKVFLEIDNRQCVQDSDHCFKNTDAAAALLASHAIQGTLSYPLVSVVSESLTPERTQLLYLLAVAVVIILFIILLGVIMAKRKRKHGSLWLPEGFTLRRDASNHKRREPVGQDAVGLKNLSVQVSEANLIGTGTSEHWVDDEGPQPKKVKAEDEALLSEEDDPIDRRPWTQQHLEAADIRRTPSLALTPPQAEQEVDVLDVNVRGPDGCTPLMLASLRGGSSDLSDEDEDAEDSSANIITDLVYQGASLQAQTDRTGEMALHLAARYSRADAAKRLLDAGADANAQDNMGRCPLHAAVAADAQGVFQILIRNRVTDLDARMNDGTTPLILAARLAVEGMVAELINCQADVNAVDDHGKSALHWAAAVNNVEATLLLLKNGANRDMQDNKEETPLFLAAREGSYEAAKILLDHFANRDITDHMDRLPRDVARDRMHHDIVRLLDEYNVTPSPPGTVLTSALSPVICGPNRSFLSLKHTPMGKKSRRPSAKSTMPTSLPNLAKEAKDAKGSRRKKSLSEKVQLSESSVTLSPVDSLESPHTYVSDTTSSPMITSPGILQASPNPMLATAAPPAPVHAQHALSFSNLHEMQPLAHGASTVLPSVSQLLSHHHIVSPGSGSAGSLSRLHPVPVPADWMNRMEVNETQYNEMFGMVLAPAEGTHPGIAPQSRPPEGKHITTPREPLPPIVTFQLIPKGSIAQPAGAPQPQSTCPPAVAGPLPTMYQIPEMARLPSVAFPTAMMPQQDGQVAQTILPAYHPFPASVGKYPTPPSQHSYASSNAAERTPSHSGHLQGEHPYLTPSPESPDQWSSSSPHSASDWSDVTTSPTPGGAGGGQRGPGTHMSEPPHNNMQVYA

For `CCN(CC)c1ccc(N2CC=CC34O[C@@H]5C=CCOC(=O)[C@@H]5[C@H]3C(=O)N(CCCCCCO)[C@@H]4C2=O)cc1` (stereo not given in full), the composite z-score in [1] is 0.52; in [2], 0.19; in assay [3], -0.167; in [4], -0.631; in assay [5] it was -0.489; in [6], 1.87. Besides, the composite z-score was 1.46 in assay [7], -0.263 in [9] and -0.0296 in [10]. The z-score in assay [8] is -0.766 (inactive).

Consider `O=C(CS)NCCCCCNC(=O)[C@@H]1C[C@@H]2C(=O)NCC(=O)N2[C@@H]1c1ccc(O)cc1`, for which the composite z-score is -0.0188 in assay [1]; 0.654 in assay [2]; -0.11 in [3]; 0.0152 in assay [4]; -0.966 in assay [5]; 0.317 in assay [6]. The composite z-score was 1.39 in assay [7], -0.155 in assay [9] and -0.0003 in assay [10]. The z-score in assay [8] was 0.111 (inactive).

With `C[N+](C)(C)CCCC[C@@H]1NC(=O)[C@@H]2C[C@H](C(=O)NCCCCCN)[C@H](c3ccc(O)cc3)N2C1=O`, the composite z-score worked out at 0.419 in assay [1]; 0.896 in [2]; 0.0522 in [3]; 0.628 in assay [4]; 1 in assay [5]; 1.54 in [6]. Further, the composite z-score amounted to 0.636 in [7], 1.19 in [9] and 0.266 in assay [10]. Besides, in assay [8], the z-score was -1.76 (inactive).

Turning to `O=C1C2C=CC(C(O)c3ccc4c(c3)OCO4)N(Nc3ccc([N+](=O)[O-])cc3)C2C(=O)N1c1ccccc1` (stereo not given), the composite z-score in assay [1] is -0.407; in assay [2] it was 0.566; in assay [3] it was 0.0019; in [4], 0.791; in [5], 1.05; in [6] it was 0.626. Besides, the composite z-score is 0.65 in [7], 0.314 in assay [9] and -0.134 in [10]. Also, the z-score in assay [8] is -0.383 (inactive).

For `[N-]=[N+]=Nc1ccccc1C[C@@]1(C(=O)N2CCCCC2)N=C(c2ccc(OCCCO)cc2)O[C@@H]1c1ccccc1`, the composite z-score in assay [1] is 0.155; in assay [2] it was 1.1; in [3], 0.0137; in assay [4] it was 0.763; in assay [5] it was 1.47; in assay [6], 1.74. For the same compound, the composite z-score in assay [7] was found to be 1.11; in [9], 0.884; in assay [10], 0.0873. For the same compound, in assay [8], the z-score is -4.6 (inactive).

With `CN(C)CCCC[C@@H]1NC(=O)[C@H]2C[C@@H](C(=O)NCCCCCN)[C@@H](c3cccc(OCCO)c3)N2C1=O`, the composite z-score was determined as 1.88 in [1]; 2.19 in [2]; 0.269 in [3]; 0.558 in assay [4]; 1.12 in assay [5]; 2.28 in [6]. Also, the composite z-score came out at 1.3 in assay [7], 1.75 in assay [9] and 1.16 in assay [10]. Moreover, in assay [8], the z-score is -0.0269 (inactive).

Take `CN1C(=O)C2C=CC(C(O)C=Cc3ccc([N+](=O)[O-])cc3)N(Nc3ccccc3)C2C1=O` (stereo not given): the composite z-score in assay [1] is -0.283; in assay [2], 0.617; in assay [3] it was 0.0411; in assay [4] it was 0.497; in assay [5], 1.25; in assay [6] it was 1.59. Also, the composite z-score was 1.35 in assay [7], 0.998 in assay [9] and -0.132 in [10]. For the same compound, the z-score in assay [8] is 2.12 (inactive).

`CN(C)CCCCCCNC(=O)[C@@H]1C[C@@H]2C(=O)N3CCC[C@H]3C(=O)N2[C@@H]1c1ccc(O)cc1`: the composite z-score in assay [1] was 0.675; in assay [2], 1.9; in assay [3], 0.0923; in [4] it was 1.18; in assay [5], 0.697; in assay [6] it was 0.543. Further, the composite z-score in assay [7] came to 1.35; in assay [9] it was 0.886; in [10] it was 0.124. In addition, in assay [8], the z-score was 1.53 (inactive).

`COC(=O)C(CC#Cc1ccc2c(c1)[C@]1(C(=O)N2)[C@H](c2ccccc2OCCO)N2[C@H](c3ccccc3)[C@H](c3ccccc3)OC(=O)[C@H]2[C@@H]1C(=O)O)C(=O)OC`: the composite z-score came to 0.187 in [1]; 0.856 in assay [2]; 0.0876 in assay [3]; 0.866 in assay [4]; 0.275 in assay [5]; 1.65 in [6]. Moreover, the values for the composite z-score in [7], in assay [9] and in assay [10] were 1.32, 0.411 and 0.426, respectively. In assay [8], the z-score was -0.173 (inactive).

`C=CC[C@]12N=C(c3ccc(OCCCO)cc3)O[C@H]1c1ccccc1N(CCS(=O)(=O)c1ccccc1)C2=O`: the composite z-score in assay [1] is 0.288; in assay [2], -0.312; in [3], 0.0124; in [4], -0.0268; in assay [5] it was 1.07; in assay [6] it was 1.13. For the same compound, the composite z-score is 1.32 in assay [7], 0.0964 in assay [9] and -0.3 in [10]. For the same compound, in assay [8], the z-score is -3.1 (inactive).

With `COCC(=C=CC[C@@H](O)c1ccc(OCCO)cc1)C[C@@H](O)c1ccccn1`, the composite z-score is -0.212 in [1]; -0.116 in assay [2]; -0.0633 in [3]; 0.923 in assay [4]; 0.687 in [5]; 1 in assay [6]. Further, the figures for the composite z-score in [7], in assay [9] and in assay [10] were 1.24, 0.423 and -0.236, respectively. In addition, in [8], the z-score is 1.33 (inactive).

On to `COCCOC(=O)N1C(=O)[C@@]2(c3ccccc31)[C@H](C(=O)N1CCc3cc(OC)c(OC)cc3C1)[C@H]1C(=O)O[C@H](c3ccccc3)[C@H](c3ccccc3)N1[C@@H]2c1ccc(O)cc1`, for which the composite z-score in assay [1] is -0.159; in assay [2], 0.706; in [3], -0.0303; in [4], 0.647; in [5] it was 1.28; in [6], 0.832. Moreover, the composite z-score is 1.26 in [7], -0.0345 in assay [9] and 0.0302 in assay [10]. In assay [8], the z-score is -2.26 (inactive).

Turning to `COCCOC(=O)N1C(=O)[C@@]2(c3cc(C#CC4(O)CCCCCC4)ccc31)[C@H](C(=O)Nc1nc3ccccc3s1)[C@H]1C(=O)O[C@H](c3ccccc3)[C@H](c3ccccc3)N1[C@@H]2c1ccc(OCCO)cc1`, the composite z-score is -0.568 in assay [1]; 0.392 in assay [2]; -0.083 in assay [3]; 0.797 in assay [4]; 1.07 in assay [5]; 0.727 in [6]. Further, the values for the composite z-score in [7], in assay [9] and in assay [10] were 1.15, 0.277 and 0.0749, respectively. For the same compound, the z-score in assay [8] was 4.24 (inactive).

`COc1ccc(C(=O)Nc2ccc(CN3C(=O)[C@]4(O[C@H](CC(=O)N5CCC[C@H]5CO)[C@@H]([Si](C)(C)c5ccc(OC)cc5)[C@@H]4C)c4ccccc43)cc2)cc1`: the composite z-score in assay [1] is -0.332; in assay [2] it was 0.355; in [3] it was -0.0715; in assay [4] it was 0.656; in [5], 0.351; in assay [6] it was 1.42. For the same compound, the composite z-score is 1.31 in assay [7], -0.0939 in assay [9] and 0.0749 in assay [10]. In addition, the z-score in [8] is -1.54 (inactive).

Consider `O=C(CS)NCCCCCNC(=O)[C@H]1C[C@H]2C(=O)NCC(=O)N2[C@H]1c1ccc(O)cc1`, for which the composite z-score was 0.205 in assay [1]; 0.354 in assay [2]; -0.159 in [3]; -0.583 in [4]; -1.4 in assay [5]; -0.83 in assay [6]. In addition, the composite z-score in [7] is -0.0307; in [9], -0.753; in assay [10] it was -0.204. Moreover, the z-score in [8] was 1.41 (inactive).

Regarding `COC(=O)[C@@]1(Cc2ccccc2)[C@H]2c3cc(C(=O)N(C)C)n(CCc4c[nH]c5ccc(O)cc45)c3C[C@H]2CN1C(=O)c1ccccc1`, the composite z-score is 0.808 in assay [1]; -0.0685 in assay [2]; 0.0518 in assay [3]; 0.188 in assay [4]; 0.832 in assay [5]; -0.198 in [6]. For the same compound, the composite z-score in assay [7] was 1.29; in assay [9] it was 1.21; in [10], -0.191. The z-score in [8] is 0.688 (inactive).

On to `COCCCNC(=O)[C@@H]1c2ccccc2C(=O)N(Cc2ccccc2)[C@H]1c1ccc(CO)cc1`, for which the composite z-score in assay [1] was 0.0981; in assay [2], 0.361; in assay [3], -0.0952; in assay [4] it was 0.12; in assay [5] it was 0.712; in assay [6] it was 0.943. Besides, the composite z-score in assay [7] is 0.565; in assay [9], 0.418; in assay [10] it was 0.253. The z-score in assay [8] is -0.179 (inactive).

For the origin of these results see PubChem BioAssay.
